# Screening data deposited in PubChem BioAssay by National Center for Advancing Translational Sciences (NCATS).
# TDP1 cell noCPT: qHTS for Inhibitors of human tyrosyl-DNA phosphodiesterase 1 (TDP1): qHTS in cells in absence of CPT. DT40 Tdp1-/- hTDP1 cells, no CPT, ATP luminescence, 48 h. Potency, µM (doses to about 46.2 µM), usual class: inhibitors. 15% of 420,000 active; note: nearly all actives have a fitted effect of over 55% in size
#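 Readout: luminescence from CellTiter-Glo after 30 min in the dark at RT. Cells: DT40 Tdp1-/- with stable hTDP1, 400/well. Exposure: compounds alone, ≥48 hr, 37 °C.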
# HT1080-NT tox: kills 2HG-producing HT-1080-NT fibrosarcoma cells; HT-1080-NT fibrosarcoma viability, CellTiter-Glo ATP luminescence, 48 h; Potency, µM (top dose mostly 46.1 µM), usual class: cytotoxic; 1.6% of 360,000 active;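 note: NT is the 2HG producing partner of a matched IDH1 knockdown line; nearly all actives have a fitted effect of over 55% in size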
#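 Fibrosarcoma NT cells, 750 per well in 5% FBS RPMI, were exposed to compound for 48 hours. Viability: CellTiter-Glo luminescence.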
# IL1B secr inh: blocks inflammasome-driven IL-1 beta release; THP-1 LPS/ATP IL-1B secretion, AlphaLISA, 16 h; stronger effect = lower value; activity change, % at 57.5 µM; 4.7% of 360,000 active; in the data active = activity change below about -50%; inconclusive = mostly about -30% to -49%
#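 THP-1 cells pretreated 1 hr with compounds (up to 57.5 uM final), then stimulated with LPS (250 ng/mL final) plus ATP (1.25 mM final); secreted IL-1B measured by AlphaLISA after 16 hr, decreased signal indicating inhibition.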
# TDP1 cell CPT: growth inhibition of DT40 Tdp1-/-;hTDP1 cells with camptothecin (screen for TDP1 inhibitors); chicken DT40 Tdp1-/-;hTDP1 cells + 20 nM CPT, ATP luminescence, 48 h; Potency, µM (series often up to 46.2 µM), usual class: inhibitors; AID 686979; 12% of 420,000 active; note: nearly all actives have a fitted effect of over 55% in size
#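 Chicken DT40 Tdp1-/- cells complemented with human TDP1, 400 cells/well, exposed to compounds plus 20 nM camptothecin for at least 48 h at 37 C; viability read as ATP content by CellTiter-Glo luminescence.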
# HT1080 IDH1KD tx: HT-1080 IDH1 knockdown cell toxicity (counter line); 2% of 360,000 active; AID 686971; HT-1080 IDH1 knockdown viability, ATP luminescence, 48 h; Potency, µM (highest dose often 46.1 µM), usual class: cytotoxic
#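 CellTiter-Glo luminescence after 48 h compound exposure at 37 degrees C of IDH1-knockdown HT-1080 cells in 5% FBS RPMI. %Activity scaled between DMSO wells and cell-free media wells, with curves fitted and assigned curve classes.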
# A number is an active result; 0 = inactive; ? = inconclusive; - = no result shown. An excerpt weighted towards active compounds, which were near 19% of everything screened. Unless noted, calls come from the whole dose curve; as a rule, active = well fitted curve in the direction sought with a large enough effect; inconclusive = small, poorly fitted or top-dose-only effect, or another doubt; inactive = no such curve, though single readings can be large; an effect the other way counts as inactive or inconclusive.
SMILES,TDP1 cell noCPT,HT1080-NT tox,IL1B secr inh,TDP1 cell CPT,HT1080 IDH1KD tx
CC(C)COC(=O)c1ccc(N)cc1,0,-,-,0,-
CCOc1ccc(Nc2nc(N)c([N+](=O)[O-])c(N3CCN(CC)CC3)n2)cc1,0,0,0,?,0
COC(=O)C1=CN(c2cccc(OCc3ccccc3)c2)C(N)=C(C#N)C1c1ccc(-c2ccccc2)cc1 (stereo unspecified),0,0,0,0,0
Cc1ccc(-n2c(C)nnc2SC(C)C(=O)N2CCCC2)cc1 (stereo unspecified),0,0,0,0,0
O=C(CN1C(=O)NC2(CCCCC2)C1=O)NNC(=O)C1CC1,0,0,0,0,0
O=[N+]([O-])c1nccn1CCCCCCCCCCCN1CCOCC1,?,0,0,?,0
Cc1cc(=O)n2nc(N(C)CC(=O)NCc3cccc(Br)c3)sc2n1,0,-,-,0,-
O=C(NC(=S)N(CCc1ccccc1)CCc1ccccc1)c1ccco1,11.6µM,0,0,18.4µM,0
CCOc1ccc(C(=O)CN2C(=O)NC3(CCCc4ccccc43)C2=O)cc1 (stereo unspecified),?,0,0,?,0
CN(C)S(=O)(=O)c1ccc2[nH]cc(/C=C/c3nc4ccccc4c(=O)n3-c3ccccc3)c2c1,5.2µM,?,0,5.8µM,?
O=C(Cn1ncc2c3ccccc3n(Cc3ccccc3)c2c1=O)N1CCN(c2ncccn2)CC1,?,0,0,0,0
Cc1ccc(S(=O)(=O)N(Cc2ccccc2)c2ccccc2C(=O)Nc2ccccc2C(=O)NCc2ccco2)cc1,?,0,0,23µM,0
CSC1=NCCN1C(=O)Cc1cccs1,0,0,0,0,0
Cc1ccc(Cn2c(SCC(=O)N(C)C3CCS(=O)(=O)C3)nc3ccccc3c2=O)cc1 (stereo unspecified),?,0,-54.8,0,0
CCOc1cc(CNn2cnnc2)cc(Br)c1OCC(=O)NC(C)(C)C,0,0,0,0,0
CNCc1nc(-c2ccc[nH]2)c2cc(Cl)ccc2n1,14µM,-,-,11µM,-
CCOC(=O)C1=C[C@@H](c2ccccc2)N(S(=O)(=O)c2ccc(C)cc2)[C@H]1c1ccc(OC)cc1,?,0,0,16.4µM,0
OC(c1ccc(F)cc1)c1nc(-c2ccoc2)cs1 (stereo unspecified),0,0,0,0,0
Cc1ccc(CNC(=S)Nc2ccc3c(c2)c(=O)n(C)n3Cc2cccc(C(F)(F)F)c2)cc1,15µM,?,0,26µM,?
COc1ccc2c(c1)[C@H]1[C@H](CO2)[C@H](c2ccccc2)[C@]2(C)C(=O)N(Cc3ccc(C)cc3)CC(=O)N12,?,?,-55.6,14.6µM,0
CC(=O)N/N=C/c1c(C)[nH]n(-c2ccccc2)c1=O,?,0,0,0,0
O=C(Nc1ccc2c(c1)OCO2)Nc1ccc2c(c1)OCO2,0,0,0,0,0
COc1ccc(Nc2cc(C(=O)NCc3ccccc3)c3ccccc3n2)cc1,0,-,-,?,-
Cc1cc(C(=O)NNc2ccc(C)c(C)c2)no1,0,?,0,0,23.1µM
CCOC(=O)c1ccc(Oc2c(C)oc3cc(OS(C)(=O)=O)ccc3c2=O)cc1,16µM,0,0,16µM,0
SMILES,TDP1 cell noCPT,HT1080-NT tox,IL1B secr inh,TDP1 cell CPT,HT1080 IDH1KD tx
Cc1cc(C)cc(C(=O)Nc2ccncc2)c1,0,0,0,?,0
O=C(Nc1ccc2c(c1)OCO2)Nc1ccc(Cl)cc1Cl,?,0,?,?,0
Cc1ccc(C2CC(c3cccs3)=NN2C(=O)CSC2=NCCS2)cc1 (stereo unspecified),?,0,-,?,0
Cn1c(=O)oc2cc(S(=O)(=O)CCC(=O)N3CCN(c4ccccc4)CC3)ccc21,0,0,0,0,0
CSCCC(NS(=O)(=O)c1ccc2c(c1)oc(=O)n2C)C(=O)N1CCN(c2cccc(Cl)c2)CC1 (stereo unspecified),21µM,-,-,?,-
COC(=O)c1cc(=O)nc2sc(-c3ccc(F)cc3)nn12,?,0,0,23µM,0
Cc1cccc(NC(=S)NCc2ccc3c(c2)cc(C)n3C)c1C,15µM,0,0,12µM,0
CCCn1c(C(CO)Nc2nc(-c3cccc(Br)c3)cs2)nc2ccccc21 (stereo unspecified),?,?,-57,?,0
Cn1c(=O)c([N+](=O)[O-])c(NCC(O)c2ccccc2)c2ccccc21 (stereo unspecified),18.4µM,0,0,?,0
CCCNC(=O)c1cc(C2CCCCN2C(=O)c2cccs2)on1 (stereo unspecified),0,0,0,?,0
O=[N+]([O-])c1ccc(/C=C/c2nc3ccc([N+](=O)[O-])cc3[nH]2)cc1,4.11µM,0,0,5.8µM,0
Cc1c2c(cc3c1[nH]c1ccccc13)C=NCC2,23µM,0,-73,?,?
CC(C)c1ccc(CNc2ccc([N+](=O)[O-])cn2)cc1,?,?,?,0,?
CCOC(=O)C1(C)CCCN1C(=O)c1cccc(F)c1 (stereo unspecified),0,0,0,?,0
Cc1ccc2c(c1)-c1c(c(C(=O)N3CCN(c4cc(C)ccc4C)CC3)nn1C)CS2,15µM,-,-,?,-
CCOC(=O)c1cc(-c2csc(COc3ccccc3Cl)n2)on1,16µM,0,0,21µM,0
CCC(O)c1cnc(OCc2ccccc2)nc1OCc1ccccc1 (stereo unspecified),18µM,0,0,?,0
CCOC(=O)C1=C[C@@H](CC)N(S(=O)(=O)c2ccc(C)cc2)[C@H]1c1cccs1,16µM,?,0,15µM,?
Cc1ccnc(N2C3CCC2CC(O)(c2ccccc2)C3)n1 (stereo unspecified),0,0,0,0,0
CC1CCCN(Cc2nc3c(c(=O)n(C)c(=O)n3C)n2Cc2c(F)cccc2Cl)C1 (stereo unspecified),9.2µM,0,0,8.2µM,0
Cc1ccc(C(=O)Nc2sc(C)c(-c3ccccc3)c2C(N)=O)cc1[N+](=O)[O-],18µM,0,0,13µM,0
CCn1c(C(=O)N2CCC(C(=O)NCc3ccc4c(c3)OCO4)CC2)cc2sccc21,15µM,0,0,23µM,0
COC(=O)C1=CO[C@@H](O[C@@H]2O[C@H](CO)[C@@H](O)[C@H](O)[C@H]2O)C2C1C=C[C@@]2(O)CO (stereo partly specified),?,0,0,?,0
CCOC(=O)c1nn(-c2ccccc2C)c(=O)c2c(N)scc12,?,0,0,?,0
COc1cccc(C(C)(O)c2nc(-c3cc(F)cc(F)c3)cs2)c1 (stereo unspecified),23µM,23µM,0,?,?
CCN(CC)C(=O)c1ccc(-c2nnc(Nc3ccc(O)cc3)c3ccccc23)cc1,?,0,0,0,0
O/N=C/c1ccc2ccccc2n1,0,0,0,0,0
N#Cc1ccccc1S(=O)(=O)N1CCN(C(=O)c2cc(=O)[nH]c3ccccc23)CC1,0,0,0,?,0
CN(C)S(=O)(=O)c1cccc(NC(=O)c2cncc(Br)c2)c1,?,0,0,?,0
Cc1ccccc1Cn1c2ccccc2c2cnn(CC(=O)N3CCC(C)CC3)c(=O)c21,15µM,-,-,21µM,-
